Compounds without any hit were thinned out: in the full panel of roughly 83,000, 20% have a hit.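 Cell lines were cultured in 96-well plates, exposed to a single compound concentration, and assessed for percent growth 48 hours later.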 Activity calls are given as the source filed them. Rule for the calls: active = growth percent below 10; inactive = the rest.

One test relates to CAKI-1 renal. Kind of test: NCI-60 one-dose screen, 48 h (100 = growth as untreated, 0 = no growth, -100 = all killed). As to conditions: 10 µM unless noted.
On to `CCc1oc2ccccc2c1C(=O)c1cc(I)c(O)c(I)c1`, for which the growth was 45.9% (inactive).

With `COc1cccc2nc(Nc3cccc(NC(=O)c4cc(N5CCOCC5)cc(C(F)(F)F)c4)c3)ccc12`, the growth is 60.7% (inactive).

In the case of `FC(F)(F)c1ccc(/C=N/Nc2nnc3n2N=C(c2ccc(Cl)cc2)CS3)cc1`, the growth was 63.5% (inactive).

Consider `Nc1nc2ccc([C@@H]3Nc4ccc5[nH]ncc5c4[C@H]4[C@H]5CCC(C5)[C@H]43)cc2s1`, for which the growth was 29.8% (inactive).

Turning to `C/C=C(\C)C(C(=O)NC1CCCCC1)N(C(=O)C1CCc2cc(F)ccc2O1)c1ccc([N+](=O)[O-])cc1` (stereo not drawn), the growth is 80.2% (inactive).

For `COc1cc(C2Nc3ccccc3S2)cc(CN2CCOCC2)c1O` (stereo not drawn), the growth was 74% (inactive).

For `C#CCNC(=S)N/N=C(\C)c1ccccn1`, the growth was -13.6% (active).

In the case of `COc1cc2nccc(Oc3ccc(NC(=O)C4(C(=O)Nc5c(F)cc(F)cc5F)CC4)cc3)c2cc1Oc1ccc(N)cn1`, the growth is 65.6% (inactive).

For the compound `COc1ccc2c(c1)CCCC21C(=O)Nc2ccccc21` (stereo not drawn), the growth was 103% (inactive).

For `CCCCCCCCCC1=NC(C)(C)CN1C(C)(C)CO`, the growth is 75% (inactive).

Regarding `CCN(CC)CCCC(C)Nc1cnc(C(=O)Nc2cc(C)cc3cccnc23)cn1` (stereo not drawn), the growth is 93.4% (inactive).

`C/C(CC(=O)NNc1ccc([N+](=O)[O-])cc1)=N\Nc1ccc([N+](=O)[O-])cc1`: the growth is 31.3% (inactive).

As for `COc1ccc2c(c1)CCCC21C(=O)Nc2c(Cl)cccc21` (stereo not drawn), the growth is 54.9% (inactive).

With `CCN(CC)CCCNc1cccc2c(C)cc(OC)nc12`, the growth is 96.8% (inactive).

On to `Cc1nn(-c2ccc(Cl)cc2)c(=O)n1CCN1CCOCC1`, for which the growth is 72.4% (inactive).

Turning to `CCN(C(=O)Nc1cccc2ccccc12)c1ccccc1`, the growth is 99.9% (inactive).

For the compound `CCCCCCCCCCC(C(O)c1ccccc1)N1CCCCC1` (stereo not drawn), the growth was -21.1% (active).

On to `CC1CN(CCCOC(=O)Nc2ccc(Cl)cc2)CCN1C(C)(C)C` (stereo not drawn), for which the growth is 89.8% (inactive).

`Cc1ccc(/C=C/C(=N/N=C(N)N)c2ccccc2)cc1`: the growth is 16.4% (inactive).

Regarding `O=C(Nc1ccc(Br)cc1)Nc1ccccc1Cl`, the growth is 55.2% (inactive).

Turning to `CC1C2CCC(C2)C1COCCOCCO` (stereo not drawn), the growth was 105% (inactive).

`O=C1Cc2c([nH]c3ccc([N+](=O)[O-])cc23)-c2ccccc2N1`: the growth was 16.4% (inactive).

As to `CCN(CC)CCCC(C)Nc1cnc(C(=O)Nc2ccc(Cl)c3cccnc23)cn1` (stereo not drawn), the growth was 23.1% (inactive).

In the case of `CC(=O)c1nn(-c2ccccc2)/c(=N\N=C\c2coc3ccc(F)cc3c2=O)s1`, the growth is 82.3% (inactive).

`Cc1c(O)c(=O)n(-c2ccccc2)n1C`: the growth is 107% (inactive).

Take `CSC(=S)N/N=C(\C)c1ccccn1`: the growth was -9.67% (active).

`CN1CCN(Cc2ccc(NC(=O)c3cncc(C#Cc4cnc5cccnn45)c3)cc2C(F)(F)F)CC1`: the growth is 5.93% (active).

On to `O=C1c2ccccc2C(=O)c2c1oc1ccc3ccccc3c21`, for which the growth is 90.3% (inactive).

As to `CN(C)c1ccc(/C=N/Nc2nnc3n2N=C(c2ccc(Cl)cc2)CS3)cc1`, the growth was 96.8% (inactive).

Take `C#CC[C@@H]1C[C@]2(C)[C@H]3CC=C4[C@H]5CC(C)(C)CC[C@]5(C(=O)NCCCCN)CC[C@@]4(C)[C@]3(C)CC[C@H]2C(C)(C)[C@H]1OC(C)=O`: the growth was -70% (active).

Turning to `COc1ccc(C(=O)C(CN(C)C)c2ccccc2)cc1` (stereo not drawn), the growth was -46.7% (active).

Turning to `C#CC[C@@H]1C[C@]2(C)[C@H]3CC=C4[C@H]5[C@@H](C)[C@H](C)CC[C@]5(C(=O)NCCCCCCCCN)CC[C@@]4(C)[C@]3(C)CC[C@H]2C(C)(C)[C@H]1OC(C)=O`, the growth was -69.7% (active).

On to `CCCCNCC(O)c1cc2c(Cl)cc(Cl)cc2c2cc(C(F)(F)F)ccc12` (stereo not drawn), for which the growth is -65.1% (active).

For the compound `COc1ccc(/C(=C\c2ccc3c(c2)OCO3)C(=O)Nc2nc3ccccc3s2)cc1`, the growth is 91.4% (inactive).

In the case of `Nc1ccc(N(O)/C=C2\C=CC=CC2=O)cc1N`, the growth is 100% (inactive).

Turning to `Fc1[nH]nc2ccc([C@@H]3Nc4ccc5[nH]ncc5c4[C@H]4C5CCC(C5)[C@@H]34)cc12` (stereo partly drawn), the growth is 32.6% (inactive).

`Cc1c(-c2ccc(-c3ccccc3F)cc2)nc2ccc(F)cc2c1C(=O)O`: the growth was 25.9% (inactive).

For the compound `C=C(C)[C@@H]1CC[C@]2(C)[C@H](CC=C3[C@@H]4C[C@](C)(C(=O)N5CCN(C)CC5)CC[C@]4(C)CC[C@]32C)[C@@]1(C)CCC#N`, the growth is 63% (inactive).

For the compound `CNCc1cccc2c1OCCOCCOCCC(C)S(=O)(=O)c1ccc(cc1)-c1cnc(N)c(n1)C(=O)N2` (stereo not drawn), the growth is 18.6% (inactive).

In the next test the test system is A498 renal. The description is as above. As to conditions: 10 µM unless noted.
As to `CCc1oc2ccccc2c1C(=O)c1cc(I)c(O)c(I)c1`, the growth was 98.2% (inactive).

Regarding `COc1cccc2nc(Nc3cccc(NC(=O)c4cc(N5CCOCC5)cc(C(F)(F)F)c4)c3)ccc12`, the growth is 99.4% (inactive).

In the case of `FC(F)(F)c1ccc(/C=N/Nc2nnc3n2N=C(c2ccc(Cl)cc2)CS3)cc1`, the growth is 69.9% (inactive).

`Nc1nc2ccc([C@@H]3Nc4ccc5[nH]ncc5c4[C@H]4[C@H]5CCC(C5)[C@H]43)cc2s1`: the growth is -2.86% (active).

As to `C/C=C(\C)C(C(=O)NC1CCCCC1)N(C(=O)C1CCc2cc(F)ccc2O1)c1ccc([N+](=O)[O-])cc1` (stereo not drawn), the growth is 90.3% (inactive).

As to `COc1cc(C2Nc3ccccc3S2)cc(CN2CCOCC2)c1O` (stereo not drawn), the growth is 73.3% (inactive).

On to `C#CCNC(=S)N/N=C(\C)c1ccccn1`, for which the growth is 16.7% (inactive).

As for `COc1cc2nccc(Oc3ccc(NC(=O)C4(C(=O)Nc5c(F)cc(F)cc5F)CC4)cc3)c2cc1Oc1ccc(N)cn1`, the growth is -6.52% (active).

In the case of `COc1ccc2c(c1)CCCC21C(=O)Nc2ccccc21` (stereo not drawn), the growth was 99.7% (inactive).

Take `CCCCCCCCCC1=NC(C)(C)CN1C(C)(C)CO`: the growth is 93% (inactive).

Take `CCN(CC)CCCC(C)Nc1cnc(C(=O)Nc2cc(C)cc3cccnc23)cn1` (stereo not drawn): the growth was 70.3% (inactive).

As to `C/C(CC(=O)NNc1ccc([N+](=O)[O-])cc1)=N\Nc1ccc([N+](=O)[O-])cc1`, the growth is 81% (inactive).

On to `COc1ccc2c(c1)CCCC21C(=O)Nc2c(Cl)cccc21` (stereo not drawn), for which the growth is 79.6% (inactive).

Regarding `CCN(CC)CCCNc1cccc2c(C)cc(OC)nc12`, the growth is 70.3% (inactive).

As for `Cc1nn(-c2ccc(Cl)cc2)c(=O)n1CCN1CCOCC1`, the growth was 105% (inactive).

With `CCN(C(=O)Nc1cccc2ccccc12)c1ccccc1`, the growth is 90.2% (inactive).

Take `CCCCCCCCCCC(C(O)c1ccccc1)N1CCCCC1` (stereo not drawn): the growth is 75.1% (inactive).

Regarding `CC1CN(CCCOC(=O)Nc2ccc(Cl)cc2)CCN1C(C)(C)C` (stereo not drawn), the growth was 95.2% (inactive).

`Cc1ccc(/C=C/C(=N/N=C(N)N)c2ccccc2)cc1`: the growth was -5.04% (active).

Take `O=C(Nc1ccc(Br)cc1)Nc1ccccc1Cl`: the growth was 86.9% (inactive).

With `CC1C2CCC(C2)C1COCCOCCO` (stereo not drawn), the growth was 83.7% (inactive).

On to `O=C1Cc2c([nH]c3ccc([N+](=O)[O-])cc23)-c2ccccc2N1`, for which the growth is -5.07% (active).

Turning to `CCN(CC)CCCC(C)Nc1cnc(C(=O)Nc2ccc(Cl)c3cccnc23)cn1` (stereo not drawn), the growth was 54% (inactive).

Turning to `CC(=O)c1nn(-c2ccccc2)/c(=N\N=C\c2coc3ccc(F)cc3c2=O)s1`, the growth was 125% (inactive).

In the case of `Cc1c(O)c(=O)n(-c2ccccc2)n1C`, the growth is 120% (inactive).

Take `CSC(=S)N/N=C(\C)c1ccccn1`: the growth was -3.97% (active).

For the compound `CN1CCN(Cc2ccc(NC(=O)c3cncc(C#Cc4cnc5cccnn45)c3)cc2C(F)(F)F)CC1`, the growth was -33.1% (active).

On to `O=C1c2ccccc2C(=O)c2c1oc1ccc3ccccc3c21`, for which the growth is 88.5% (inactive).

Take `CN(C)c1ccc(/C=N/Nc2nnc3n2N=C(c2ccc(Cl)cc2)CS3)cc1`: the growth was 85.6% (inactive).

For `C#CC[C@@H]1C[C@]2(C)[C@H]3CC=C4[C@H]5CC(C)(C)CC[C@]5(C(=O)NCCCCN)CC[C@@]4(C)[C@]3(C)CC[C@H]2C(C)(C)[C@H]1OC(C)=O`, the growth is 104% (inactive).

As for `COc1ccc(C(=O)C(CN(C)C)c2ccccc2)cc1` (stereo not drawn), the growth is 60.2% (inactive).

Take `C#CC[C@@H]1C[C@]2(C)[C@H]3CC=C4[C@H]5[C@@H](C)[C@H](C)CC[C@]5(C(=O)NCCCCCCCCN)CC[C@@]4(C)[C@]3(C)CC[C@H]2C(C)(C)[C@H]1OC(C)=O`: the growth is 94.5% (inactive).

`CCCCNCC(O)c1cc2c(Cl)cc(Cl)cc2c2cc(C(F)(F)F)ccc12` (stereo not drawn): the growth was -19.7% (active).

As for `COc1ccc(/C(=C\c2ccc3c(c2)OCO3)C(=O)Nc2nc3ccccc3s2)cc1`, the growth is 99.9% (inactive).

Regarding `Nc1ccc(N(O)/C=C2\C=CC=CC2=O)cc1N`, the growth was 88.9% (inactive).

Take `Fc1[nH]nc2ccc([C@@H]3Nc4ccc5[nH]ncc5c4[C@H]4C5CCC(C5)[C@@H]34)cc12` (stereo partly drawn): the growth is -12.4% (active).

With `Cc1c(-c2ccc(-c3ccccc3F)cc2)nc2ccc(F)cc2c1C(=O)O`, the growth was 80.9% (inactive).

On to `C=C(C)[C@@H]1CC[C@]2(C)[C@H](CC=C3[C@@H]4C[C@](C)(C(=O)N5CCN(C)CC5)CC[C@]4(C)CC[C@]32C)[C@@]1(C)CCC#N`, for which the growth is 97% (inactive).

`CNCc1cccc2c1OCCOCCOCCC(C)S(=O)(=O)c1ccc(cc1)-c1cnc(N)c(n1)C(=O)N2` (stereo not drawn): the growth is 6.01% (active).

Values taken from PubChem BioAssay (NCI).
